Measurements taken from PubChem BioAssay (NCATS).
Results filed as inconclusive are left out. The source made the active and inactive calls. Calls come from the whole dose curve; as a rule, active = well fitted curve in the direction sought with a large enough effect; inconclusive = small, poorly fitted or top-dose-only effect, or another doubt; inactive = no such curve, though single readings can be large; an effect the other way counts as inactive or inconclusive.

Tests used:
[1] = qHTS to identify inhibitors of the type 1 interferon - major histocompatibility complex class I in skeletal muscle: primary screen against the NCATS Pharmaceutical Collection (AID 1347407);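 note: luminescence of HiBiT knocked into endogenous HLA-B as interferon-induced MHC class I level; % is set by controls: 0 for no effect and ±100 for the full control effect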
Summary of the method: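 Immortalized human myoblasts (C25cl48) with HiBiT knocked into endogenous HLA-B*08:01 were stimulated with 4.0 ng/ml IFN-beta and treated with compounds ([…] top 46 uM) for 24 hrs at 37 C. HiBiT lytic luminescence read.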

[2] = molecular target: Protein phosphatase 1D (Homo sapiens) (UniProt O15297); experiment: RapidFire Mass Spectrometry qHTS Assay for Modulators of WT P53-Induced Phosphatase 1 (WIP1) (AID 1347424);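 note: series mostly up to about 63 µM; plate controls were DMSO wells for no effect and GSK830371 inhibitor control at 10 µM for full effect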
Sequence of Protein phosphatase 1D (Homo sapiens) (O15297 whole entry, looked up): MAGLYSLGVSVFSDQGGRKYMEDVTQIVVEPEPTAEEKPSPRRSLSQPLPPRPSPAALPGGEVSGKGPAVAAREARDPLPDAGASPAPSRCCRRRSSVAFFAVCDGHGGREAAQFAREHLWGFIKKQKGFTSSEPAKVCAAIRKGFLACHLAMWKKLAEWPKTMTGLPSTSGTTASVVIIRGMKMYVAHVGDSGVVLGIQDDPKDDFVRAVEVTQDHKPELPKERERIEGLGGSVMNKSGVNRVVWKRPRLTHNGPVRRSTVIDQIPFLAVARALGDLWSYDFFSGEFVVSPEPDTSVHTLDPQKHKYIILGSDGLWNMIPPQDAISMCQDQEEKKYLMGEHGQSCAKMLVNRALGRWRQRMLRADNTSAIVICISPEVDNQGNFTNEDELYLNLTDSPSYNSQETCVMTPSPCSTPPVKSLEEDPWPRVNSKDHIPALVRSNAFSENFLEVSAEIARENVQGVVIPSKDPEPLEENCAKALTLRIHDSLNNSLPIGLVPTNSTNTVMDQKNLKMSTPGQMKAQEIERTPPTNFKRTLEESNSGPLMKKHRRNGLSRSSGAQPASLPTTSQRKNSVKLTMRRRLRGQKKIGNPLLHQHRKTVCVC
Summary of the method: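 RapidFire MS readout of dephosphorylated VEPPL-S-QETFS product, with 1 uM isotope-labelled peptide standard. Reaction: 10 nM WIP1, 2 uM phosphopeptide substrate, 5 min, room temperature, after 1 h compound preincubation; stopped with 0.5% formic acid.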

[3] = molecular target: Protein phosphatase 1D (Homo sapiens) (UniProt O15297); experiment: Rhodamine-PBP qHTS Assay for Modulators of WT P53-Induced Phosphatase 1 (WIP1) (AID 1347425); note: % of control where 0% means no effect
Summary of the method: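 Read-out: Rhodamine-PBP fluorescence (ex 525/em 598 nm) for released Pi, read each minute for 11 min after adding 10 uM VEPPL-pS-QETFS; signal taken as f1 minus pre-substrate f0. Enzyme 5 nM WIP1 with 1 hr room-temperature compound preincubation.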

[4] = Primary qHTS for inhibitors of La Crosse Virus (LACV) - induced cell death in SH-SY5Y cells (AID 1508616);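 note: top concentration of the series differs between compounds; 0% = infected DMSO wells and 100% = uninfected DMSO wells; higher means more rescue of cells from virus-induced death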
Summary of the method: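 Cytopathicity rescue screen: compounds pinned onto SH-SY5Y cells, which are then infected with LACV (MOI 0.01) and held 6 days at 37C. Percent activity is scaled between infected DMSO control and uninfected DMSO control.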

[5] = molecular target: Calcium and integrin-binding protein 1 (Homo sapiens) (UniProt Q99828); experiment: Primary qHTS for Identification of Calcium Integrin Binding Protein 1 (CIB1) Competitor (AID 1508620);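 note: GST tagged CIB1 binding a fluorescein labelled alphaIIb integrin peptide tracer; top concentration of the series differs between compounds; % is set by controls: 0 for no effect and ±100 for the full control effect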
Sequence of Calcium and integrin-binding protein 1 (Homo sapiens) (Q99828 whole entry, looked up): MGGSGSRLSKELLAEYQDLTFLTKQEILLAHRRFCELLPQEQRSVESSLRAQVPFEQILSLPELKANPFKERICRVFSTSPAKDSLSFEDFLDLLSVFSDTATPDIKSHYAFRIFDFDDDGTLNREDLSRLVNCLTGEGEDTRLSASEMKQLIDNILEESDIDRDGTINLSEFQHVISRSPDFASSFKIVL
Summary of the method: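 Fluorescence polarization competition: GST-tagged CIB1 (1 uM final) preincubated with compound 15 min at room temperature, then FITC-labelled alphaIIb peptide (100 nM final) added. After 15 min at room temperature, polarization read at Ex 480/Em 540.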

CCOC(=O)c1cc(=O)c2c(OCC(COc3cccc4oc(C(=O)OCC)cc(=O)c34)OC(=O)[C@@H](N)CCCCN)cccc2o1
inactive: Potency [1] | Potency [2] | outcome [3] | outcome [4] | Potency [5]

CC(C)(C)C(=O)OCOC(=O)C1N2C(=O)CC2S(=O)(=O)C1(C)C (stereo not given)
inactive: Potency [1] | Potency [2] | outcome [3] | outcome [4] | Potency [5]

CN(C)CCN1CCN(c2cccc(Cl)c2)C1=O
inactive: Potency [1] | Potency [2] | outcome [3] | outcome [4] | Potency [5]

NCC[C@H](O)C(=O)N[C@@H]1C[C@H](N)[C@@H](O[C@H]2O[C@H](CN)[C@@H](O)[C@H](O)[C@@H]2O)[C@H](O)[C@@H]1O[C@H]1O[C@H](CO)[C@@H](O)[C@H](N)[C@@H]1O
inactive: activity change, negative = inhibition [1] -1.93% [at 0.727 µM] | activity change, negative = inhibition [2] 3.64% [at 0.505 µM] | activity change, negative = inhibition [3] 3.01% [at 0.575 µM] | activity change [4] 4.33% [at 0.0343 µM] | activity change, negative = inhibition [5] 3.05% [at 1.07 µM]

CCCCN(CCCC)C(C(N)=O)c1ccc(OC)cc1 (stereo not given)
inactive: Potency [1] | Potency [2] | outcome [3] | outcome [4] | Potency [5]

COc1ccc(/C(C)=C/C(=O)O)c(OC)c1
inactive: Potency [1] | Potency [2] | outcome [3] | outcome [4] | Potency [5]

C[N+](C)(CCOc1ccccc1)Cc1cccs1
inactive: Potency [1] | Potency [2] | outcome [3] | outcome [4] | Potency [5]

C[C@@H](C1=C(CCN(C)C)Cc2ccccc21)c1ccccn1
inactive: Potency [1] | Potency [2] | outcome [3] | outcome [4] | Potency [5]

CN(C)CCN(Cc1ccsc1)c1ccccn1
inactive: Potency [1] | Potency [2] | outcome [3] | outcome [4] | Potency [5]
